Reference: the supplement of paper PMC10849652
About 7,900 targets were measured; listed, in parts, are those with a hit and a random draw of the rest. About 0.6% of all pairs of compound and target were hits.

The targets below were run with COc1cc2ncnc(Nc3ccc(F)c(Cl)c3)c2cc1OCCCN1CCOCC1 [gefitinib] (assay: log2 fold change, soluble protein after heating vs DMSO (PISA); higher = thermal stabilisation; K562 cells, 10 uM, 30 min; active = over 0.2 and 3.5 SD of the protein, either way, in both replicates (recomputed)).
Procedure, shortened: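 Quantification of soluble protein used TMTpro 16plex LC-MS/MS, with channel sums equalised. Samples were the supernatant after 21,000xg for 90 min of pooled aliquots from K562 cells (2×10^6 cells/mL) treated with 10 μM compound for 30 min, heated for 3 min over 48°C-58°C, and extracted in PBS with 0.5% NP-40 at 4°C. Values, from duplicates, describe thermal stability against control samples on a log2 fold-change scale.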

UniProt P49585, sequence (P49585 whole entry, looked up): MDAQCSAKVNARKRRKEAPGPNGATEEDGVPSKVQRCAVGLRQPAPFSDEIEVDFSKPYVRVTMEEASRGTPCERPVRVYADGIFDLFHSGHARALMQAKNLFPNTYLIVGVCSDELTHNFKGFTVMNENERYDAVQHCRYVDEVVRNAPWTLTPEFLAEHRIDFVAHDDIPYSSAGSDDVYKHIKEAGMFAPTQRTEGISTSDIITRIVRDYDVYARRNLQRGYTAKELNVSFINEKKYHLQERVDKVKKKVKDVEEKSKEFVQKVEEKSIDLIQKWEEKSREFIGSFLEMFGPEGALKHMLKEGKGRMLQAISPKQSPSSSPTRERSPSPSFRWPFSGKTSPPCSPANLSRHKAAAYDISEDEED
UniProt P17980, sequence (P17980 whole entry, looked up): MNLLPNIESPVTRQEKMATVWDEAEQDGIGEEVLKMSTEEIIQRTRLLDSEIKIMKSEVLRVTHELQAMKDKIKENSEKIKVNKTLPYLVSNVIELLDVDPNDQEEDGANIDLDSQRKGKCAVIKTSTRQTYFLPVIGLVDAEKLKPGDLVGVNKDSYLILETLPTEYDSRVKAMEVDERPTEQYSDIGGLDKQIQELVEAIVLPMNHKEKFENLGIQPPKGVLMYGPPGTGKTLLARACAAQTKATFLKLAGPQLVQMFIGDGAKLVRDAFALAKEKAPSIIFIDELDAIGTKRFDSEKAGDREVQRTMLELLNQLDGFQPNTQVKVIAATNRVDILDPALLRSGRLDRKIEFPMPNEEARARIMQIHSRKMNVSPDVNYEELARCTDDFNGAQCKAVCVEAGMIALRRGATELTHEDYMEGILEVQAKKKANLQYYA
UniProt Q5VTL8, sequence (Q5VTL8 whole entry, looked up): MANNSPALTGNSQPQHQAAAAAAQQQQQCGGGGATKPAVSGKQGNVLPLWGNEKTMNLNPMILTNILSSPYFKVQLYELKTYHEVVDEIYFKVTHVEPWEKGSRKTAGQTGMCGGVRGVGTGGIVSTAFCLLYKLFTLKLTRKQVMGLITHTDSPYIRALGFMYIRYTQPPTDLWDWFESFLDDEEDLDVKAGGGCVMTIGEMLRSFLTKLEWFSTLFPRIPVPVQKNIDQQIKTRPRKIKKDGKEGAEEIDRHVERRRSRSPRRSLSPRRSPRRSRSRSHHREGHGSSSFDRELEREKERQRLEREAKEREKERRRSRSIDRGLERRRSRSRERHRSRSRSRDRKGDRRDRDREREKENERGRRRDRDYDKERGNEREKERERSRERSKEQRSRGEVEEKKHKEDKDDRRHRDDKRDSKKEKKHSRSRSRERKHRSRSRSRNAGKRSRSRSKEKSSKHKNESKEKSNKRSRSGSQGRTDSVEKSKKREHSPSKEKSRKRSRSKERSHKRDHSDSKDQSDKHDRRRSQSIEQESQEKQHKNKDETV
UniProt Q9H3S7, sequence (Q9H3S7 whole entry, looked up): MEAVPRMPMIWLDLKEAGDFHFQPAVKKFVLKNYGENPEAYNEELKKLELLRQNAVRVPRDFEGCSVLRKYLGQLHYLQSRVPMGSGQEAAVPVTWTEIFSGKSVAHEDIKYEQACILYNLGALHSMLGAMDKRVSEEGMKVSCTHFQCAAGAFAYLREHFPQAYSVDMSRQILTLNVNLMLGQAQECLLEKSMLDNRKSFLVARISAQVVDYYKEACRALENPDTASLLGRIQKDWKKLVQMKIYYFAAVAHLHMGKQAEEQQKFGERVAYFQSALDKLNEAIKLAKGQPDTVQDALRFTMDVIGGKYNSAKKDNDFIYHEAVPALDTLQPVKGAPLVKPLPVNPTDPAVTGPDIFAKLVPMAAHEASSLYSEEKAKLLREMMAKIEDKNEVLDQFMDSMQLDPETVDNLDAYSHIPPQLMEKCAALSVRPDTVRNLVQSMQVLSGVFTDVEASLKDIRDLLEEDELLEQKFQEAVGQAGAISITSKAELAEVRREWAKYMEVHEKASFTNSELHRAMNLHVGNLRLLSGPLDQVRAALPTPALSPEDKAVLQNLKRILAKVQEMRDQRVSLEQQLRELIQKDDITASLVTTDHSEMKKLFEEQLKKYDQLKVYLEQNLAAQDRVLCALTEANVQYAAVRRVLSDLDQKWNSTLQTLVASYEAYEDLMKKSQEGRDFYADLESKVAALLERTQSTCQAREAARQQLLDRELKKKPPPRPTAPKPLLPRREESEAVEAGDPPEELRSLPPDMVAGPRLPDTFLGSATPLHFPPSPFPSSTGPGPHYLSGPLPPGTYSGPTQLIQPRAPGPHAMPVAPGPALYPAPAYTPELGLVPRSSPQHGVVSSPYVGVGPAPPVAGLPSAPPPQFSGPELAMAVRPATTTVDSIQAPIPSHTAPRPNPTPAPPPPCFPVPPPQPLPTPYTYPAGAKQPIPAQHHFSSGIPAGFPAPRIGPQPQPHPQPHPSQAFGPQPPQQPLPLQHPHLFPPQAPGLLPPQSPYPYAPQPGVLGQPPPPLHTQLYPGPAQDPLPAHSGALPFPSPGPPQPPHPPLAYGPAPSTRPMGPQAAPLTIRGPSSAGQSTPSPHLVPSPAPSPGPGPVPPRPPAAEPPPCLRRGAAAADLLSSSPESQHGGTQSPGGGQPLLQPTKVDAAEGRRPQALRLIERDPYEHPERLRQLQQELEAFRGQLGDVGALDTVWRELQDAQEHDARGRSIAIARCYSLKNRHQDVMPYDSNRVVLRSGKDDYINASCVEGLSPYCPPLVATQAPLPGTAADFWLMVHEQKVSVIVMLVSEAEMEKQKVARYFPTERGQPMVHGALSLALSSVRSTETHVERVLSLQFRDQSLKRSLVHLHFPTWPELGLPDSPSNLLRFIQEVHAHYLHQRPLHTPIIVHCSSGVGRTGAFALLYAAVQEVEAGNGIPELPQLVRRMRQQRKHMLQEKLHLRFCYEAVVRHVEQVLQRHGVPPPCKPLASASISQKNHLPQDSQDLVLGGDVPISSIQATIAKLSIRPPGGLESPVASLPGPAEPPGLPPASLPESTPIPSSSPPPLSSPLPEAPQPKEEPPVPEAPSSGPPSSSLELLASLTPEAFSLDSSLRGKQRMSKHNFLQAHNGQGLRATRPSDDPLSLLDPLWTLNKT
UniProt Q9UMR5, sequence (Q9UMR5 whole entry, looked up): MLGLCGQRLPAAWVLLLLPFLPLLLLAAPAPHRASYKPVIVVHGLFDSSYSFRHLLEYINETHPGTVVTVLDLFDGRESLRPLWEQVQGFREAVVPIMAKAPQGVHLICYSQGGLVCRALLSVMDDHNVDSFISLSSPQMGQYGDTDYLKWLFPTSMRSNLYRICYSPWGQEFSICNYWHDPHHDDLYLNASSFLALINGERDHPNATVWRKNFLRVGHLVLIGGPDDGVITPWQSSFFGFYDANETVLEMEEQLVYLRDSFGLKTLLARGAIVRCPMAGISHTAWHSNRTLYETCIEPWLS
UniProt O75400, sequence (O75400 whole entry, looked up): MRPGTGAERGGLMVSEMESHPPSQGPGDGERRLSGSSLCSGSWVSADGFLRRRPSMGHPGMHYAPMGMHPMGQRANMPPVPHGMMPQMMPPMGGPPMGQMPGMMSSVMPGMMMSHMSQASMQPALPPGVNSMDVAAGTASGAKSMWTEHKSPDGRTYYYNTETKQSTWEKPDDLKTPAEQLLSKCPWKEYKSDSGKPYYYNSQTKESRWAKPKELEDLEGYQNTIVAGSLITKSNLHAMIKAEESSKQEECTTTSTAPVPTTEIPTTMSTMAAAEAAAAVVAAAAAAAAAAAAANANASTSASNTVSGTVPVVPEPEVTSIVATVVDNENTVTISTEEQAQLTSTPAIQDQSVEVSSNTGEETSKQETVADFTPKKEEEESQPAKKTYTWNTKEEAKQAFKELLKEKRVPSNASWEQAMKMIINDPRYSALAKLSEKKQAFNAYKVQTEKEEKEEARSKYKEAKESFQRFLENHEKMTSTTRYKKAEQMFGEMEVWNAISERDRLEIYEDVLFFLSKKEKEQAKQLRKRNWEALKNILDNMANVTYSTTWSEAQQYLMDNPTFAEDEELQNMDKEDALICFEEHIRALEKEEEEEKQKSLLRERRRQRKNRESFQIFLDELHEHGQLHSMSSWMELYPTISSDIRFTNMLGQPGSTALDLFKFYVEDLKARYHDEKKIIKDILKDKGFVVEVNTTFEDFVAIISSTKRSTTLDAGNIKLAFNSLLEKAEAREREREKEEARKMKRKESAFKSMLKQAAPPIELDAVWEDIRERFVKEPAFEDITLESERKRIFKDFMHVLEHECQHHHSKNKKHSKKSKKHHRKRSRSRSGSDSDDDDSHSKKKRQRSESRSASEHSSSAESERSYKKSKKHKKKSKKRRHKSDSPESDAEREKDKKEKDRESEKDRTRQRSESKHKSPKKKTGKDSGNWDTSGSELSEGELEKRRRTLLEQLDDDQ
UniProt Q9BTU6, sequence (Q9BTU6 whole entry, looked up): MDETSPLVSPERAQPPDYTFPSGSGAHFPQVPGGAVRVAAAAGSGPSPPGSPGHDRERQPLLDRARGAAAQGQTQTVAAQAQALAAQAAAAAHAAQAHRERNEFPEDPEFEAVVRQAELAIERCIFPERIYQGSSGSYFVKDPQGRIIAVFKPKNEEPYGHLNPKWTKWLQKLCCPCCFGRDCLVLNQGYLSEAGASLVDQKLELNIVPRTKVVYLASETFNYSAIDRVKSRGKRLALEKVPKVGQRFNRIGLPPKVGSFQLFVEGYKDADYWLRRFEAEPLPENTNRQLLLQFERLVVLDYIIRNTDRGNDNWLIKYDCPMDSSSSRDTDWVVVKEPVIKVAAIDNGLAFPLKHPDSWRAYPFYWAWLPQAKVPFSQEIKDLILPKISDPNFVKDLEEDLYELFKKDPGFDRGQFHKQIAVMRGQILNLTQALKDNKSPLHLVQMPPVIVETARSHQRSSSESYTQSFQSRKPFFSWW
UniProt Q9UKL6, sequence (Q9UKL6 whole entry, looked up): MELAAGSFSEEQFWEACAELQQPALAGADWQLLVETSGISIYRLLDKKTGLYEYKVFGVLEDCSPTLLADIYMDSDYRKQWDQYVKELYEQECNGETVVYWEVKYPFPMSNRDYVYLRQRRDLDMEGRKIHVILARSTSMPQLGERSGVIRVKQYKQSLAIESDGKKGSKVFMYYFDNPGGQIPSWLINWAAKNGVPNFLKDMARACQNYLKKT

log2 fold change, inactive:
PPP6R1 (UniProt Q9UPN7) 0.012
PLIN2 (UniProt Q99541) 0.003
PELP1 (UniProt Q8IZL8) -0.002
PCGF2 (UniProt P35227) 0.021
PTPN23 (UniProt Q9H3S7) 0.041
PBK (UniProt Q96KB5) 0.084
POTEI (UniProt P0CG38) 0.015
PDE4DIP isoform 4 (UniProt Q5VU43) 0.024
PSMD2 (UniProt Q13200) -0.043
PPT2 isoform 3 (UniProt Q9UMR5) -0.004
PLA2G15 (UniProt Q8NCC3) 0.001
PRPF38B (UniProt Q5VTL8) 0.002
PELO (UniProt Q9BRX2) 0.009
PIGT (UniProt Q969N2) -0.006
PRKCQ (UniProt Q04759) 0.021
PDCD6IP (UniProt Q8WUM4) 0.06
PRIM2 (UniProt P49643) 0.069
POLR2B (UniProt P30876) 0.064
PIP4P2 (UniProt Q8N4L2) 0.009
PTMA (UniProt P06454) 0.029
POLD3 (UniProt Q15054) 0.066
PCTP (UniProt Q9UKL6) -0.024
PSMC3 (UniProt P17980) -0.045
POLR3K (UniProt Q9Y2Y1) -0.023
PPP2R5C isoform 4 (UniProt Q13362) -0.004
PCYT1A (UniProt P49585) -0.012
PEF1 (UniProt Q9UBV8) -0.011
PITRM1 isoform 2 (UniProt Q5JRX3) 0.137
PURA (UniProt Q00577) -0.024
PPIL1 (UniProt Q9Y3C6) -0.023
PIKFYVE (UniProt Q9Y2I7) -0.308
PNPLA8 (UniProt Q9NP80) 0.032
PNPLA2 (UniProt Q96AD5) -0.048
PGGT1B (UniProt P53609) -0.013
PI4K2A (UniProt Q9BTU6) -0.027
PRPF40A (UniProt O75400) 0.042
POLD1 (UniProt P28340) 0.007
